Source: the antibiotic and cytotoxicity screens of Wong et al. (2023)
Hit rate of the full screen: of about 39,000 compounds, about 500 (1.3%) were called active. The full list was thinned out, with actives kept by preference.

tested on: S. aureus RN4220; test: growth inhibition call (relative growth <= 0.2); settings: 50 µM

Structure (SMILES) | growth inhibition call
O=c1[nH]c(=O)n(C2CC(O)C(CO)O2)cc1F (stereo not drawn) | inactive
COc1ccc2c3c(n(c2c1)C)[C@@H](CO)N(C[C@]13CN(C1)C(=O)CN(C)C)C(=O)CN(C)C | inactive
CC[C@H]1OC(=O)[C@H](C)[C@@H](O[C@H]2C[C@@](C)(OC)[C@@H](O)[C@H](C)O2)[C@H](C)[C@@H](O[C@@H]2O[C@H](C)C[C@H](N(C)C)[C@H]2O)[C@](C)(O)C[C@@H](C)CN(C)[C@H](C)[C@@H](O)[C@]1(C)O | inactive
CCCN(C)C[C@H]1OCCCC[C@H](C)Oc2ccc(NC(=O)Nc3ccc(C(F)(F)F)cc3)cc2C(=O)N([C@@H](C)CO)C[C@H]1C | active
Cl.N=C(NN=Cc1ccc(Cl)cc1)NN=Cc1ccc(Cl)cc1 | inactive
C[C@@H]1CN([C@H](C)CO)C(=O)c2cc(NC(=O)c3ccncc3)ccc2O[C@@H]1CN(C)Cc1ccncc1 | inactive
CC(C)NC(=O)Nc1ccc2c(c1)C(=O)N([C@H](C)CO)C[C@H](C)[C@H](CN(C)Cc1ccc(C(=O)O)cc1)O2 | inactive
Cn1c(=O)c2cn3ncccc3c2n(C)c1=O | inactive
CO[C@@H]1[C@@H](OC(=O)c2ccc(C)[nH]2)[C@@H](O)[C@@H](Oc2ccc3c(c2C)OC(=O)[C@H](NC(=O)c2[nH]cc(CC(=O)Nc4cc5ccc(O[C@@H]6OC(C)(C)[C@H](OC)[C@@H](OC(=O)c7ccc(C)[nH]7)[C@H]6O)c(C)c5oc4=O)c2C)C3)CC1(C)C | inactive
CC[C@@H](C)CCCCC(=O)N[C@@H](CCN)C(=O)N[C@H](C(=O)N[C@@H](CCN)C(=O)N[C@H]1CCNC(=O)[C@H]([C@@H](C)O)NC(=O)[C@H](CCN)NC(=O)[C@H](CCN)NC(=O)[C@H](CC(C)C)NC(=O)[C@@H](Cc2ccccc2)NC(=O)[C@@H](CCN)NC1=O)[C@@H](C)O | inactive
CC(C)C1=CC2=CC[C@H]3[C@](C)(CO)CCC[C@]3(C)[C@@H]2CC1 | inactive
CCCNC(=O)N1C[C@@H](O)COC[C@H]2O[C@H](CC(=O)NCCCN3CCOCC3)CC[C@@H]21 | inactive
Cc1onc(C(=O)O)c1[N+](=O)[O-] | inactive
Cc1noc(C)c1NC(=O)N(C)C[C@@H]1Oc2ccc(NS(=O)(=O)c3cn(C)cn3)cc2CC(=O)N([C@H](C)CO)C[C@@H]1C | inactive
Cc1noc(C)c1NC(=O)Nc1ccc2c(c1)C(=O)N([C@@H](C)CO)C[C@H](C)[C@H](CN(C)C(=O)NC1CCCCC1)OCCCC[C@H](C)O2 | inactive
C[C@@H]1CN([C@@H](C)CO)C(=O)c2cccc(NS(C)(=O)=O)c2O[C@H]1CN(C)C(=O)Nc1ccc(C(F)(F)F)cc1 | active
C[C@H]1CN([C@@H](C)CO)C(=O)c2cccc(NC(=O)Nc3cccc4ccccc34)c2O[C@@H]1CN(C)C(=O)Nc1cccc2ccccc12 | inactive
C[C@@H]1CN([C@@H](C)CO)C(=O)c2cc(NC(=O)NC3CCCCC3)ccc2O[C@H]1CN(C)Cc1ccc(C(=O)Nc2ccccc2N)cc1 | inactive
CO/N=C(\C(=O)N[C@@H]1C(=O)N2C(C(=O)O)=C(CSc3nnnn3C)CS[C@H]12)c1csc(N)n1 | inactive
C[C@@H]1CN([C@H](C)CO)C(=O)c2c(c3ccccc3n2C)-c2ccccc2CO[C@@H]1CN(C)Cc1ccc(Cl)c(Cl)c1 | inactive
COc1cccc(NC(=O)N2C[C@H](O)COC[C@@H]3O[C@H](CC(=O)NCCCN4CCOCC4)CC[C@H]32)c1 | inactive

Structure (SMILES) | growth inhibition call
Cc1noc(C)c1NC(=O)Nc1ccc2c(c1)C(=O)N([C@H](C)CO)C[C@@H](C)[C@H](CN(C)C(=O)Nc1ccc(C(F)(F)F)cc1)O2 | inactive
Cc1ccc(S(=O)(=O)Nc2ccc3c(c2)C(=O)N([C@@H](C)CO)C[C@H](C)[C@@H](CN(C)CC2CCCCC2)OCCCC[C@H](C)O3)cc1 | inactive
NC(=O)CSc1nnnn1-c1ccccc1 | inactive
OC[C@H]1O[C@@H](OCc2ccccc2)[C@H](O)[C@@H](O)[C@@H]1O | inactive
COc1cccc2c1C(=O)c1c(O)c3c(c(O)c1C2=O)C[C@@](O)(C(=O)CO)C[C@@H]3O[C@H]1C[C@H](N)[C@H](O)[C@H](C)O1 | active
O=C(NCCN1CCOCC1)C(=O)NC[C@H]1OCCN1S(=O)(=O)c1ccc(F)cc1 | inactive
C[C@@H]1CN([C@H](C)CO)S(=O)(=O)c2ccc(C#CC(C)(C)O)cc2O[C@H]1CN(C)Cc1ccccc1 | inactive
Nc1nc(C(=CCC(=O)O)C(=O)NC2C(=O)N3C(C(=O)O)=CCSC23)cs1 (stereo not drawn) | active
C[C@@H]1CCCCO[C@H](CN(C)C(=O)NC2CCCCC2)[C@@H](C)CN([C@@H](C)CO)C(=O)c2cc(NC(=O)CCC(F)(F)F)ccc2O1 | inactive
C[C@@H]1CCCCO[C@H](CN(C)CC2CC2)[C@H](C)CN([C@@H](C)CO)C(=O)c2cc(NC(=O)Nc3ccc(C(F)(F)F)cc3)ccc2O1 | active
O=C(O)c1ccccc1-c1c2cc(I)c(=O)c(I)c-2oc2c(I)c(O)c(I)cc12 | active
COc1ccc(COC[C@]23N=C4SCc5ccccc5CN4[C@H](c4ccccc4O2)[C@H]3COC(=O)NCCCCCC(=O)NO)cc1 | inactive
CO[C@H]1CN(C)C(=O)c2ccc(NC(=O)Nc3cccc(Cl)c3)cc2OC[C@@H](C)N(C(=O)Nc2c(C)noc2C)C[C@@H]1C | inactive
CCO[C@@H]1OC(C(=O)N2CCOCC2)=C[C@H](c2ccccc2)[C@H]1CCCOC(=O)NCCCCCC(=O)NO | inactive
COc1ccc(NC(=O)N(C)C[C@@H]2OCCCC[C@H](C)Oc3ccc(NC(=O)c4ccncc4)cc3C(=O)N([C@H](C)CO)C[C@@H]2C)cc1 | inactive
COc1ccc(NC(=O)N(C)C[C@H]2OCCCC[C@H](C)Oc3ccc(NC(=O)NC4CCCCC4)cc3C(=O)N([C@@H](C)CO)C[C@H]2C)cc1 | inactive
O=C(O)CN(CC(=O)O)Cc1cc2c(-c3ccccc3C(=O)O)c3cc(CN(CC(=O)O)CC(=O)O)c(=O)cc-3oc2cc1O | inactive
O=C(C[C@@H]1CC[C@@H]2[C@H](COC[C@@H](O)CN2C(=O)Nc2cc(Cl)cc(Cl)c2)O1)N1CCOCC1 | active
COc1ccc(S(=O)(=O)Nc2ccc3c(c2)CC(=O)N([C@@H](C)CO)C[C@@H](C)[C@@H](CN(C)S(=O)(=O)c2cn(C)cn2)O3)cc1 | inactive
CC(C)CC#Cc1ccc2c(c1)O[C@@H](CN(C)C(=O)c1ccccn1)[C@H](C)CN([C@@H](C)CO)S2(=O)=O | inactive
Cc1ccc(C(=O)Oc2ccc(/C=N/c3cccs3)cc2)cc1 | inactive

Structure (SMILES) | growth inhibition call
Cc1ccc(-c2noc([C@H](C)c3ccc(CC(C)C)cc3)n2)cc1 | inactive
C[C@H]1CN([C@@H](C)CO)C(=O)c2cccc(NC(=O)Nc3ccccc3)c2O[C@@H]1CN(C)C(=O)Nc1ccc(C(F)(F)F)cc1 | inactive
Cc1noc(C)c1S(=O)(=O)Nc1cccc2c1O[C@@H](CN(C)S(=O)(=O)c1cccs1)[C@@H](C)CN([C@H](C)CO)C2=O | inactive
CC(C)NC(=O)N(C)C[C@@H]1Oc2ccc(NC(=O)Cc3ccccc3)cc2CC(=O)N([C@@H](C)CO)C[C@H]1C | inactive
Cc1noc(C)c1S(=O)(=O)Nc1ccc2c(c1)C(=O)N([C@H](C)CO)C[C@@H](C)[C@H](CN(C)Cc1ccc3c(c1)OCO3)O2 | inactive
O=C(C[C@H]1CC[C@@H]2[C@H](COC[C@@H](O)CN2C(=O)Nc2ccc(C(F)(F)F)cc2)O1)NCCc1ccncc1 | active
COc1ccc(OCCN2CCC(C(=O)N[C@@H](c3ccc(F)cc3)c3ccc4ccccc4n3)CC2)cc1 | inactive
COc1ccc(NC(=O)N(C)C[C@@H]2Oc3c(NS(C)(=O)=O)cccc3C(=O)N([C@H](C)CO)C[C@H]2C)cc1 | inactive
C[C@@H]1CN([C@H](C)CO)C(=O)c2cccc(NS(C)(=O)=O)c2O[C@@H]1CN(C)S(=O)(=O)c1ccc(F)cc1 | inactive
Cc1cc(=O)c(C(=O)N[C@@H](C(=O)N[C@@H]2C(=O)N3C(C(=O)O)=C(CSc4nnnn4C)CS[C@H]23)c2ccc(O)cc2)c[nH]1 | active
C[C@@H]1CCCCO[C@@H](CN(C)Cc2ccc(C(=O)O)cc2)[C@H](C)CN([C@H](C)CO)C(=O)c2cc(NC(=O)Nc3ccc(F)cc3)ccc2O1 | inactive
C[C@H](CO)N1C[C@H](C)[C@@H](CN(C)CC2CC2)OCCCC[C@H](C)Oc2ccc(NC(=O)CCCCCC(=O)Nc3ccccc3N)cc2C1=O | inactive
CCC[C@@H]1C[C@@H](C(=O)N[C@@H]([C@H]2O[C@H](SC)[C@H](OP(=O)(O)O)[C@@H](O)[C@H]2O)[C@H](C)Cl)N(C)C1 | inactive
CON=C(C(=O)NC1C(=O)N2C(C(=O)[O-])=C(COC(C)=O)CSC12)c1csc(N)n1.[Na+] (stereo not drawn) | active
COC(=O)N/N=C/c1c[n+]([O-])c2ccccc2[n+]1[O-] | inactive
CC1COc2c(C3(N)CC3)c(F)cc3c(=O)c(C(=O)O)cn1c23.CS(=O)(=O)O (stereo not drawn) | inactive
CC1(C)C(C(=O)O)N2C(=O)CC2S1(=O)=O (stereo not drawn) | inactive
Cc1noc(C)c1NC(=O)Nc1ccc2c(c1)C(=O)N([C@H](C)CO)C[C@@H](C)[C@@H](CN(C)C(=O)Nc1c(C)noc1C)OCCCC[C@@H](C)O2 | inactive
C[N+](C)(CCOc1ccccc1)Cc1ccccc1.O=C(O)c1cc2ccccc2c(Br)c1O | inactive
CCC(=C(CC)c1ccc(O)cc1)c1ccc(O)cc1 | inactive
C[C@@H]1CN([C@@H](C)CO)C(=O)c2cc(NS(C)(=O)=O)ccc2O[C@@H]1CN(C)C(=O)NC1CCCCC1 | inactive
